# Compound activity (PubChem)
# Only some compounds are listed: those with a hit (about 2.4% of all), similar ones and a draw of the others.
# DTT redox prof: compounds producing H2O2 with reducing agent – biochemical, NIH compound library profiling, artefact control for MLSCN library redox annotation, primary screen | DTT-dependent redox cycling H2O2, phenol red/HRP absorbance; 100% = 100 µM peroxide control, 0% = buffer | activation, % at 10 µM | actives 0.03% (n = 200,000);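 active = activation of at least 50% relative to the plate's high and low controls in the primary single-dose screen; inactive = activation below 50%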;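 note: compound incubated with DTT at 0.8 mM final as the reducing agent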
# PKD1 inh: inhibitors of human PKD1 kinase | Q15139 | AID 797 | PKD1 kinase fluorescence polarization assay | actives 0.056% (n = 200,000) | inhibition, % (concentration not given with the values); in the data active = inhibition above about 50%
# zVAD death inh: blocks zVAD induced death of L929 cells; actives 0.38% (n = 220,000); viability rescue, % at 10 µM; L929 zVAD necroptosis rescue, ATP luminescence, 24 h; with zVAD 60 µM;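 active = activation, scaled between plate controls, above about 75%, limit read from the data; inactive = activation under that limit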
# PERK inhibitor: blocks human PERK kinase; Q9NZJ5; CHO PERK-DD fusion, SEAP luminescence translation reporter; inhibition, % at 5.6 µM; actives 0.17% (n = 220,000); AID 1416;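 active = inhibition above the mean inhibition of all tested compounds plus 3 SD, set separately per screening campaign, cut at about 2.9% in these data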;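 note: PERK kinase domain activated by AP20187 dimerizer at 100 nM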
# Target sequence (Q9NZJ5 whole entry, looked up, the tested form may be a part): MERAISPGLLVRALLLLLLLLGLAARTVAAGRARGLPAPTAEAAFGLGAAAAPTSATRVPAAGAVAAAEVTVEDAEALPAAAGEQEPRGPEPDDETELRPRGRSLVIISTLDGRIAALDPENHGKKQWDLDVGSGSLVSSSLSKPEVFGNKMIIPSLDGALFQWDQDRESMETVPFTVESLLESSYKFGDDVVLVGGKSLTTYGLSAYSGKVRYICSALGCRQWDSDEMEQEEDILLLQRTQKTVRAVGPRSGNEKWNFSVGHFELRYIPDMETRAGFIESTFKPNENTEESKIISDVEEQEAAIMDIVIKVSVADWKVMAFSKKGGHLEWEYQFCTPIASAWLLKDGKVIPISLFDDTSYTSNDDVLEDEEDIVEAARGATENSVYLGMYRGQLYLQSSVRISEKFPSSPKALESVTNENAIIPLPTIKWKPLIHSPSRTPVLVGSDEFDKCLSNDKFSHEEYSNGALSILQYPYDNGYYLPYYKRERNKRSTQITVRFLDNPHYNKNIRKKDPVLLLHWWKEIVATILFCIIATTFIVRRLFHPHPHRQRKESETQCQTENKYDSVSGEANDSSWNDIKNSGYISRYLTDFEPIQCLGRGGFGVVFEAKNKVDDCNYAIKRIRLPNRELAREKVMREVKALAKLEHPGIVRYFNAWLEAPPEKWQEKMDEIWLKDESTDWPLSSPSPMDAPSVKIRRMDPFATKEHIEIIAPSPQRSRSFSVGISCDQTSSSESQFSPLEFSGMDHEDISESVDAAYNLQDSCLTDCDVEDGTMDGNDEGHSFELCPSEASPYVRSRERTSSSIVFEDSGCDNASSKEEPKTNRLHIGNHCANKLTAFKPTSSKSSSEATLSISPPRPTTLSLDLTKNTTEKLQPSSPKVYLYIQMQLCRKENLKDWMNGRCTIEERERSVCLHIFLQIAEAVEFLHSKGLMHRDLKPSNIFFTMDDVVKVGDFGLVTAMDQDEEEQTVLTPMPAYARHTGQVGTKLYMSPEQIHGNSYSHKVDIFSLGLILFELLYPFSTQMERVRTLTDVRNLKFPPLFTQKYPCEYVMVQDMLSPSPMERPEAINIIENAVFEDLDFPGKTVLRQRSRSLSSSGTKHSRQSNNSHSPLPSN
# TNF death inh: inhibitors of TNF-alpha induced necroptosis in Jurkat FADD-/- cells | actives 0.068% (n = 220,000) | AID 463075 | Jurkat FADD-/- TNF necroptosis rescue, ATP luminescence, 24 h; 0 = TNF only, 100 = no-TNF cells | activation (protection from cell death), % at 10 µM;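 active = activation, meaning protection from cell death, of at least 50% relative to plate controls; inactive = activation below 50%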;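 note: necroptosis triggered by 40 ng/mL TNF-alpha added together with compound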
# WT yeast gro inh: growth inhibition of WT yeast, mitochondrial fusion screen. mitochondrial fusion phenotypic screen, WT strain. inhibition, % at 10 µM. actives 2.1% (n = 190,000); in the data active = inhibition above about 58%; tested in S. cerevisiae
# Numbers stand for hits; i = inactive; nt = not tested or not shown.
SMILES,DTT redox prof,PKD1 inh,zVAD death inh,PERK inhibitor,TNF death inh,WT yeast gro inh
CCC(CC)c1nnc(NC(=O)c2cc(-c3ccccc3)nc3ccccc23)s1,i,i,i,i,i,i
COc1ccc(N=Nc2nc3cc(Br)c(Br)cc3n2C)c(OC)c1,i,i,i,i,i,61
CCC(=O)NNc1ccc(Br)cc1,i,i,i,i,i,68.7
Cc1cccc(NC(=O)CCC(=O)OCC(=O)c2ccc(Oc3ccc([N+](=O)[O-])cc3)cc2)c1,i,i,i,i,i,i
CCCCOP(=O)(OCCCC)C(Nc1ccccc1)c1ccc2c(c1)OCO2 (stereo not drawn),i,i,i,i,i,65
CCCn1nnc(NC(=S)NC(=O)/C=C/c2ccco2)n1,nt,nt,i,i,i,nt
COC(=O)COC(=O)c1ccccc1NC(=O)c1ccccc1,i,i,i,i,i,70.6
O=C(Nc1ccc(S(=O)(=O)Nc2ncccn2)cc1)c1ccc2ncsc2c1,nt,nt,i,2.9,i,nt
Cc1cc(C(C)(C)C)ccc1OCCn1ccnc1,i,i,i,i,i,72
CCOC(=O)CNC(=O)N1CCCC(C(=O)c2cccc(Cl)c2)C1 (stereo not drawn),i,i,i,i,i,i
Nc1nc(F)cc(NCc2ccccc2)n1,i,i,i,i,i,i
CC/C(C)=N/Nc1cccc([N+](=O)[O-])c1,i,i,i,i,i,67
Cc1ccc2c(c1)C(c1ccccc1)N(C(=O)c1ccc3c(c1)OCO3)CC(=O)N2 (stereo not drawn),nt,nt,i,i,i,nt
COc1ccc(CN2CCOCCOCCN(Cc3ccc(OC)cc3)CCOCCOCC2)cc1,nt,nt,i,i,i,nt
O=S(=O)(Nc1ccccc1N1CCCCC1)c1ccc(F)cc1,nt,nt,i,3.2,i,nt
CCOc1ccc(NC(=O)CSc2nnc(-c3ccco3)n2C)cc1,i,i,i,i,i,95.3
CCCCn1nnc(NC(=O)c2ccc(-c3cccc(Cl)c3)o2)n1,i,i,i,i,i,i
O=C(c1ccccc1)c1cc(Cl)ccc1N1C(=O)C=CC1=O,i,i,i,i,i,85.2
CC12CCC(C(=O)Nc3ccncc3)(CC1O)C2(C)C (stereo not drawn),nt,nt,i,i,i,nt
CCOC(=O)C1=C(NC(=S)NC(=O)c2ccccc2)c2ccccc2CC1(C)CC (stereo not drawn),i,i,i,i,i,70
COc1cc2nc(C3CCC3)nc(N3CCN(c4ccccn4)CC3)c2cc1OC,i,i,i,i,i,i
O=C(NC(=S)N1CCN(Cc2ccc3c(c2)OCO3)CC1)c1ccc(Cl)cc1,i,i,i,i,i,62
COc1cc2c(cc1NC(=O)CSc1ccccc1)oc1ccccc12,i,i,i,i,i,i
N/C(Cc1ccc(Cl)cc1)=N\OC(=O)c1cccc2ccccc12,i,i,i,i,i,98
O=[N+]([O-])c1cccnc1N1CCC(c2cc(-c3ccc(Cl)cc3)n[nH]2)CC1,i,i,i,i,i,72
SMILES,DTT redox prof,PKD1 inh,zVAD death inh,PERK inhibitor,TNF death inh,WT yeast gro inh
O=Nc1c2cc(-c3ccccc3)[nH]nc-2c2ccccc12,i,i,i,i,i,i
CC1CCN(c2ccccc2NC(=S)NC(=O)c2cccs2)CC1,i,i,i,i,i,i
O=C(N/N=C1/CCc2ccccc21)C1CC1,i,i,i,i,i,i
CCOC(=O)C(=CNc1ccc(OC)cc1[N+](=O)[O-])C(=O)OCC,nt,nt,i,i,i,nt
O=C(NNC(=S)Nc1ccccc1C(F)(F)F)C1CC1,nt,nt,i,i,i,nt
CC1CCCN(Cc2nc3c(c(=O)n(C)c(=O)n3C)n2CC(N)=O)C1 (stereo not drawn),i,i,i,i,i,98
Cc1ccc(-c2cc3c(N=O)c4ccccc4c-3n[nH]2)cc1,i,i,i,i,i,64
CCOC(=O)C1=C(CS(=O)(=O)c2ccccc2)NC(=O)NC1c1ccccc1 (stereo not drawn),i,i,i,i,i,i
Cc1ccc(S(=O)(=O)NC(C)(C)CN2CCC(Cc3ccccc3)CC2)cc1,nt,nt,i,i,i,nt
O=C(NC(=S)Nc1ccccc1N1CCCCC1)c1ccccc1,i,i,i,i,i,67
Cc1ccc(C)c(N2CCN(C(=S)Nc3ccc4nc(N5CCOCC5)cc(C)c4c3)CC2)c1,i,i,i,i,i,i
COc1cccc(CC2(CO)CCCN(Cc3cc(F)ccc3-n3cccn3)C2)c1 (stereo not drawn),i,i,i,i,i,i
CCN(CC)S(=O)(=O)c1ccc(OC)c(NC(=O)COc2ccc3c(C)cc(=O)oc3c2)c1,i,i,i,i,i,i
CO/N=C(\Cn1ncc(NC2CCCCC2)c(Br)c1=O)c1ccc(Cl)cc1,i,i,i,i,i,71.2
Cn1c(SCc2ccc([N+](=O)[O-])cc2)nc2c(c1=O)SCC2,i,i,i,i,i,i
CCS(=O)(=O)NCc1ccc2[nH]c3c(c2c1)CCCC3,i,i,i,i,i,i
S=C(Nc1ccc(Oc2ccccc2)cc1)NC1CCCC1,i,i,i,i,i,62
O=C(NCC1CCCO1)c1cncc(Br)c1 (stereo not drawn),i,i,i,i,i,i
Cc1cccc(C)c1NC(=O)CN(C)CC(=O)Nc1ccccc1Br,i,i,i,i,i,66.0
COc1ccc(C2=Nc3ccc(C)cc3C(c3ccccc3)N2CC(=O)NN)cc1 (stereo not drawn),i,i,i,i,i,i
OCCC1CN(CCCn2cccn2)CCN1C1CCCCC1 (stereo not drawn),i,i,i,i,i,i
O=C1/C(=C/Nc2ccc3c(c2)OCO3)CCc2ccccc21,i,i,i,i,i,62.5
Nc1nc(-c2ccc3c(c2)OCCO3)cs1,i,i,i,i,i,i
CCc1cccc(N(C)C(N)=Nc2cccc3ccccc23)c1,nt,nt,i,nt,i,nt
CN(Cc1ncc[nH]1)Cc1cn(-c2ccccc2)nc1-c1ccc2c(c1)OCO2,nt,nt,i,i,i,nt
SMILES,DTT redox prof,PKD1 inh,zVAD death inh,PERK inhibitor,TNF death inh,WT yeast gro inh
COC(=O)CCC(=O)COc1ccccc1C#N,i,i,i,i,i,i
COc1ccc(OC)c(Cc2nnc(CCC(=O)NC3C4CC5CC(C4)CC3C5)o2)c1 (stereo not drawn),i,i,i,i,i,i
CC1Cc2ccccc2N1c1ncnc2c1nnn2Cc1ccccc1 (stereo not drawn),i,i,i,i,i,65.0
CCOC(=O)C1=C(NC(=S)NC(=O)c2ccccc2)c2ccccc2CC1C(C)C (stereo not drawn),i,i,i,i,i,78
N=c1c2c(ncn1Cc1ccco1)Oc1c(ccc3ccccc13)C2c1ccccc1 (stereo not drawn),i,i,i,i,i,68.7
CC(C)(CC(=O)O)CC(=O)NNc1ncccc1C#N,nt,nt,i,i,i,nt
NNc1nc2c(Cl)c(Cl)ccc2s1,i,i,i,i,i,78
COc1ccc2cnn(CCOc3cc(C)ccc3C(C)C)c(=O)c2c1OC,i,i,nt,i,i,70.7
CCOC(=O)CN1C(=O)c2ccccc2C1=O,i,i,i,i,i,i
